Results as given in PubChem BioAssay (Tox21).
“And” between values parts separate entries of the source, which are not always exact repeats. Equal entries are not always repeated. Inconclusive results are not listed. The source made the active and inactive calls. Calls follow the shape of the dose curve; as a rule, active = well fitted activation curve with a large enough effect in the repeat runs; inconclusive = weak or mixed curves; inactive = flat fitted curve, though single readings scatter.

Experiment: A CellTox Green Cytotoxicity Assay to monitor cytotoxicity in HepG2 cells - 8 hour (AID 1224890); also: nearly all actives have a fitted effect of over 45% in size
Settings: CellTox Green fluorescence; series mostly up to 76.8 µM; cytotoxicity increase: at the top concentration
Procedure, shortened: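 Continuous culture of HepG2 cells with a membrane-impermeant DNA dye; rising fluorescence marks dead cells. Compound exposure lasted up to 40 h at 37 C, with reads every 8 h from 0 h.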
% is scaled to controls: 0 for no effect and ±100 for the full control effect; potency is read from the fitted curve at half-maximal effect.

SMILES | Potency | cytotoxicity increase
CC(=O)C1=C(C)[C@@H]2C[C@@]3(C1)[C@H](C)CC[C@H]3C2(C)C | inactive | 
O=C(O)c1cccc(C(=O)O)c1 | inactive | 
c1ccc2cc3c(ccc4ccccc43)cc2c1 | inactive | 
CC[C@@H](N)CO |  | -8.32% (inactive)
Cc1scc2c1N(C(=O)CN1CCN(C)CC1)c1ccccc1NC2=O |  | -2.43% [at 35.3 µM] (inactive)
CC(N)=O |  | 1.62% [at 200 µM] (inactive)
O=C1OC2(c3ccc(O)cc3Oc3cc(O)ccc32)c2ccccc21 | 692 nM (active) and 301 nM (active) | 
c1ccc2n[nH]nc2c1 | inactive | 
Oc1c(Cl)cc(Cl)c(Cl)c1Cc1c(O)c(Cl)cc(Cl)c1Cl |  | 3.8% (inactive)
c1ccc2c(c1)CCCC2C1=NCCN1 (centres undefined) |  | -6.03% [at 35.3 µM] (inactive)
CN1C(=O)c2ccc([N+](=O)[O-])cc2C1=O |  | -9.27% (inactive)
Cc1cc(Cc2cc(C)cc(C(C)(C)C)c2O)c(O)c(C(C)(C)C)c1 | 43.9 µM (active) and 34.7 µM (active) | 
CCN(CC)CCOc1ccc(/C(=C(\Cl)c2ccccc2)c2ccccc2)cc1 | 35.4 µM (active) and 21.3 µM (active) | 
NCCO |  | 5.41% (inactive)
